# Data published in PubChem BioAssay (Tox21).
# Results filed as inconclusive are left out. Values without a mark were called inactive. Calls of active or inactive are those of the source. Calls come from the whole dose curve; as a rule, active = well fitted inhibition curve with a large enough effect in the repeat runs; inconclusive = weak or mixed curves; inactive = no such curve, though single readings can be large or run the other way.
# Target: Cytochrome P450 2D6 (Homo sapiens) (UniProt P10635)
# Test: Cytochrome P450 Family 2 Subfamily D Member 6 (CYP2D6) small molecule antagonists: luciferase reporter qHTS assay (AID 1671196); note: nearly all actives have a fitted effect of over 50% in size
# Settings: P450-Glo CYP2D6 enzyme assay, luciferin luminescence, 1 h; series mostly up to 115 µM; activity change, negative = inhibition: at the top concentration
# Summary of the method: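 Chemicals tested for interference with CYP2D6 activity; proluciferin substrate, NADPH regeneration, 1 h at room temperature, luminescent detection.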
# % is set by controls: 0 for no effect and ±100 for the full control effect; potency is the fitted concentration of half-maximal effect.
# Cytochrome P450 2D6 (Homo sapiens), sequence (P10635 whole entry, looked up): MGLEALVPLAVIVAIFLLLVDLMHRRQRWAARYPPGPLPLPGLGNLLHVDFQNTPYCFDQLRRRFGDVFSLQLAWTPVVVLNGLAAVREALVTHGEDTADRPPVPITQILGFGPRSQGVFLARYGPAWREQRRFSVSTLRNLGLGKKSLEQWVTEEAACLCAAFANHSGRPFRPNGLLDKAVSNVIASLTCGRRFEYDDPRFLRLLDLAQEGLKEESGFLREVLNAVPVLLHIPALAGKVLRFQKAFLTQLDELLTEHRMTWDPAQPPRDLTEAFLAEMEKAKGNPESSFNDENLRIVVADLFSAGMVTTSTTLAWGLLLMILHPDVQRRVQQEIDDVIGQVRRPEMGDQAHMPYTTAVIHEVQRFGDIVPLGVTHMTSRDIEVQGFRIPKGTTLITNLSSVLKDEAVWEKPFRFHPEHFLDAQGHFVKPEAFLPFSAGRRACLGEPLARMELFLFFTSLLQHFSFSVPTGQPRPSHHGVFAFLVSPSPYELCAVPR
SMILES,"activity change, negative = inhibition",Potency
O=C1O[C@@H]2[C@@H](O)[C@H](O)O[C@@H]2[C@H]1O,0.167%,–
c1ccc2nccnc2c1,-12.6%,–
CCCCCCCCC(=O)Cl,-21.2%,–
CC(C)c1ccc2cc(C(C)C)ccc2c1,-0.953%,–
CC(C)(C)c1n[nH]c(=S)n(N)c1=O,-1.54%,–
Cc1ccc2c(c1)OCC(=O)CO2,–,35.6 µM (active)
C[C@@H](O)[C@H]1C(=O)N2C(C(=O)O)=C(SCCN=CN)C[C@H]12,-14.3% [at 53 µM],–
N#Cc1ccc(C(=O)O)cc1,–,28.3 µM (active)
O=C(O)C(=O)Cc1ccccc1,-17.1%,–
C=C(C)C(=O)OCc1ccccc1,-11.1%,–
CC(=O)N[C@@H](CCC(=O)O)C(=O)O,-19.8% [at 53 µM],–
CCCCCCCCCCl,–,40.3 µM (active)
CCCC(=O)C(C)=O,0.676%,–

# Target: Cytochrome P450 2C19 (Homo sapiens) (UniProt P33261)
# Test: Cytochrome P450 Family 2 Subfamily C Member 19 (CYP2C19) small molecule antagonists: luciferase reporter qHTS assay (AID 1671197); note: nearly all actives have a fitted effect of over 65% in size
# Settings: P450-Glo CYP2C19 enzyme, luciferin luminescence, 1 h; series mostly up to 115 µM; activity change, negative = inhibition: at the top concentration
# Summary of the method: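 Enzyme-substrate mix with proluciferin substrate (P450-Glo CYP2C19 system) preincubated with compounds 10 min at room temperature; NADPH regeneration solution added, 37C for 1 h; detection reagent stops reaction, luminescence read after 20 min. Ketoconazole positive control.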
# Cytochrome P450 2C19 (Homo sapiens), sequence (P33261 whole entry, looked up): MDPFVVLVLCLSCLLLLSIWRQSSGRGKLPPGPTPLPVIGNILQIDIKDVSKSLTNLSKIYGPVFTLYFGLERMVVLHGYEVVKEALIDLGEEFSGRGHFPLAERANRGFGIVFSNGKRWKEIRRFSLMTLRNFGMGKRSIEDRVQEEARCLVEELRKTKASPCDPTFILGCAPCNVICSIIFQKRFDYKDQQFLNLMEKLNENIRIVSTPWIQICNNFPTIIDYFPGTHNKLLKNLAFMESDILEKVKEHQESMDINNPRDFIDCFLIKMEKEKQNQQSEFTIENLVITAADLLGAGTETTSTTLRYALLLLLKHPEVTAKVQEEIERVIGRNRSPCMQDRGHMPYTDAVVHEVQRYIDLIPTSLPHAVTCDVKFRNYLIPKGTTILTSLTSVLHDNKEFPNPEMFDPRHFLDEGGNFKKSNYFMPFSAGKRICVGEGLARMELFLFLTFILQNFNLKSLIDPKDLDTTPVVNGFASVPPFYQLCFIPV
SMILES,"activity change, negative = inhibition",Potency
Nc1nnc(-c2cccc(Cl)c2Cl)c(N)n1,-12.8% [at 52.9 µM],–
NNc1nnc(NN)c2ccccc12,16.5% [at 52.9 µM],–
CN(CCOc1ccc(NS(C)(=O)=O)cc1)CCc1ccc(NS(C)(=O)=O)cc1,-11.6% [at 52.9 µM],–
CCCCCCCCC1CCC(=O)O1 (centres undefined),–,56.4 µM (active)
CC(C)CC(C)CC(C)CC(C)COC(=O)c1ccccc1C(=O)OCC(C)CC(C)CC(C)CC(C)C (centres undefined),–,65.9 µM (active)
O=C(NCCN1CCOCC1)c1ccc(Cl)cc1,–,34.7 µM (active)
CC(=O)OC(C)OC(=O)C(C)c1ccc(-c2ccccc2)c(F)c1 (centres undefined),–,5.49 µM (active)
O=C(O)c1cc(Cl)cc([N+](=O)[O-])c1Cl,-11.8%,–
COC(=O)CCc1ccc(OCC(O)CNC(C)C)cc1 (centres undefined),-8.75% [at 52.9 µM],–
COC(=O)CCCCCCCC(=O)OC,-8.66%,–
CCN1CCc2nc(N)oc2CC1,1.06% [at 52.9 µM],–
CCOCCOCCOCC,26.4%,–
CCCCCCCCCC(C)=O,11.3%,–
O=C(CS(=O)Cc1ccco1)NC/C=C\COc1cc(CN2CCCCC2)ccn1 (centres undefined),9.26% [at 52.9 µM],–
Nc1cccc(O)c1,–,73.1 µM (active)
O=C1CCCC(=O)O1,-5.87%,–
O=S(=O)(O)c1cc(O)c2ccc(Nc3ccccc3)cc2c1,–,71 µM (active)
O=C(OCC1(COC(=O)c2cccnc2)CCCC(COC(=O)c2cccnc2)(COC(=O)c2cccnc2)C1O)c1cccnc1,–,38.9 µM (active)
O=C1c2cccc3c2[C@H](CCC3)CN1[C@@H]1CN2CCC1CC2,-1.21% [at 52.9 µM],–
C#CC(C)N(C)C(=O)Nc1ccc(Cl)cc1 (centres undefined),–,8.93 µM (active)
COCCOCCOCCOCCO,-10.5%,–
O=S(=O)(O)c1ccc2cc(O)c(S(=O)(=O)O)cc2c1,0.0931%,–
Nc1ncnc(Nc2ccccc2)n1,-15.9% [at 52.9 µM],–
CC(C)OC(=O)CCCCC(=O)OC(C)C,-16.8%,–

# Target: Cytochrome P450 2C9 (Homo sapiens) (UniProt P11712)
# Test: Cytochrome P450 Family 2 Subfamily C Member 9 (CYP2C9) small molecule antagonists: luciferase reporter qHTS assay (AID 1671198); note: nearly all actives have a fitted effect of over 50% in size
# Settings: P450-Glo CYP2C9 enzyme assay, luciferin luminescence; series mostly up to 115 µM; activity change, negative = inhibition: at the top concentration
# Summary of the method: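 Enzyme-substrate mix preincubated with compound 10 min at room temperature; reaction started with NADPH regeneration solution, 1 h 37C. Luminescent luciferin product read after 20 min detection reagent.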
# Cytochrome P450 2C9 (Homo sapiens), sequence (P11712 whole entry, looked up): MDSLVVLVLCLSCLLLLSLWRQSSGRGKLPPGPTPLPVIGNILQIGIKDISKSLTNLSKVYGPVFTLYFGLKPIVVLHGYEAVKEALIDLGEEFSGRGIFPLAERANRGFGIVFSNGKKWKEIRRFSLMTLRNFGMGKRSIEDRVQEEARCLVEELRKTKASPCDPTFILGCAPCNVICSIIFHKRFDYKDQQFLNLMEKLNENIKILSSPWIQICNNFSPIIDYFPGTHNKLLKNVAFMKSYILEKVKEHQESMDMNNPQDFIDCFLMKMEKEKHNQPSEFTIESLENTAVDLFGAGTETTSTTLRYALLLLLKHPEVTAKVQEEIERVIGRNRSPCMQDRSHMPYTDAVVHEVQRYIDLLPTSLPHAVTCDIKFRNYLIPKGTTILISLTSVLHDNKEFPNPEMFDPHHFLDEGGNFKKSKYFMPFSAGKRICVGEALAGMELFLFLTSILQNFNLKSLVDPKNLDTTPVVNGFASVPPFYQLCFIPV
SMILES,"activity change, negative = inhibition",Potency
Nc1nnc(-c2cccc(Cl)c2Cl)c(N)n1,0.798% [at 53 µM],–
c1ccc2nccnc2c1,-18.6%,–
NNc1nnc(NN)c2ccccc12,–,34.7 µM (active)
CN(CCOc1ccc(NS(C)(=O)=O)cc1)CCc1ccc(NS(C)(=O)=O)cc1,-9.97% [at 53 µM],–
CCCCCCCCC1CCC(=O)O1 (centres undefined),–,71 µM (active)
CC(C)CC(C)CC(C)CC(C)COC(=O)c1ccccc1C(=O)OCC(C)CC(C)CC(C)CC(C)C (centres undefined),–,58.7 µM (active)
O=C(NCCN1CCOCC1)c1ccc(Cl)cc1,-2.92% [at 53 µM],–
CC(=O)OC(C)OC(=O)C(C)c1ccc(-c2ccccc2)c(F)c1 (centres undefined),–,3.47 µM (active)
O=C(O)c1cc(Cl)cc([N+](=O)[O-])c1Cl,–,71 µM (active)
COC(=O)CCc1ccc(OCC(O)CNC(C)C)cc1 (centres undefined),2.56% [at 53 µM],–
CC(C)c1ccc2cc(C(C)C)ccc2c1,-14.8%,–
COC(=O)CCCCCCCC(=O)OC,-25.6%,–
Cc1ccc2c(c1)OCC(=O)CO2,-18.7%,–
CCN1CCc2nc(N)oc2CC1,-5.13% [at 53 µM],–
CCOCCOCCOCC,-6.09%,–
CCCCCCCCCC(C)=O,-10.1%,–

SMILES,"activity change, negative = inhibition",Potency
O=C(CS(=O)Cc1ccco1)NC/C=C\COc1cc(CN2CCCCC2)ccn1 (centres undefined),-4.49% [at 53 µM],–
Nc1cccc(O)c1,–,25.9 µM (active)
O=C1CCCC(=O)O1,–,12.6 µM (active)
O=S(=O)(O)c1cc(O)c2ccc(Nc3ccccc3)cc2c1,–,39.9 µM (active)
N#Cc1ccc(C(=O)O)cc1,-9.45%,–
O=C(OCC1(COC(=O)c2cccnc2)CCCC(COC(=O)c2cccnc2)(COC(=O)c2cccnc2)C1O)c1cccnc1,–,12.3 µM (active)
O=C1c2cccc3c2[C@H](CCC3)CN1[C@@H]1CN2CCC1CC2,0.625% [at 53 µM],–
O=C(O)C(=O)Cc1ccccc1,-18.4%,–
C=C(C)C(=O)OCc1ccccc1,-9.62%,–
CC(=O)N[C@@H](CCC(=O)O)C(=O)O,25.8% [at 53 µM],–
C#CC(C)N(C)C(=O)Nc1ccc(Cl)cc1 (centres undefined),–,4.47 µM (active)
COCCOCCOCCOCCO,-2.24%,–
CCCCCCCCCCl,-10.3%,–
O=S(=O)(O)c1ccc2cc(O)c(S(=O)(=O)O)cc2c1,-10.9%,–
Nc1ncnc(Nc2ccccc2)n1,-0.861% [at 53 µM],–
CC(C)OC(=O)CCCCC(=O)OC(C)C,1.22%,–

# Target: Cytochrome P450 1A2 (Homo sapiens) (UniProt P05177)
# Test: Cytochrome P450 Family 1 Subfamily A Member 2 (CYP1A2) small molecule antagonists: luciferase reporter qHTS assay (AID 1671199); note: nearly all actives have a fitted effect of over 50% in size
# Settings: P450-Glo CYP1A2 enzyme, luciferin luminescence, 1 h; series mostly up to 53 µM; activity change, negative = inhibition: at the top concentration
# Summary of the method: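 Read-out is luminescence from luciferin detection reagent (20 min) proportional to CYP1A2 activity; compounds in DMSO preincubated 10 min with enzyme and proluciferin substrate, then NADPH regeneration solution, 1 h, room temperature.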
# Cytochrome P450 1A2 (Homo sapiens), sequence (P05177 whole entry, looked up): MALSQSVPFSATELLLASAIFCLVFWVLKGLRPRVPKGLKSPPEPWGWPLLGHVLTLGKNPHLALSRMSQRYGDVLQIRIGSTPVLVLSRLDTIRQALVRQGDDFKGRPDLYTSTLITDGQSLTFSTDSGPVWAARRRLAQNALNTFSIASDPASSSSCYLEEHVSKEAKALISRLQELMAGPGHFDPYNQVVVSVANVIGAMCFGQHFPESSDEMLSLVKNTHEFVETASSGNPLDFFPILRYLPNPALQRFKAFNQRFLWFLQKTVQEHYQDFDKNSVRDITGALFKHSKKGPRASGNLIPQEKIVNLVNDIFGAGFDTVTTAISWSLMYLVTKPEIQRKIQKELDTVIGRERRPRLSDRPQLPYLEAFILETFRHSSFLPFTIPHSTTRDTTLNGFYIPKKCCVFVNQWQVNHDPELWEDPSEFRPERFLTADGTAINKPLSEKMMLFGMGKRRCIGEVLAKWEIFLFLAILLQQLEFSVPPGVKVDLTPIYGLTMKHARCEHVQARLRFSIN
SMILES,"activity change, negative = inhibition",Potency
Nc1nnc(-c2cccc(Cl)c2Cl)c(N)n1,-1.03%,–
O=C1O[C@@H]2[C@@H](O)[C@H](O)O[C@@H]2[C@H]1O,-9.56% [at 115 µM],–
CN(CCOc1ccc(NS(C)(=O)=O)cc1)CCc1ccc(NS(C)(=O)=O)cc1,0.313%,–
CC(C)CC(C)CC(C)CC(C)COC(=O)c1ccccc1C(=O)OCC(C)CC(C)CC(C)CC(C)C (centres undefined),–,65.9 µM (active)
CC(=O)OC(C)OC(=O)C(C)c1ccc(-c2ccccc2)c(F)c1 (centres undefined),–,8.71 µM (active)
O=C(O)c1cc(Cl)cc([N+](=O)[O-])c1Cl,–,39.9 µM (active)
COC(=O)CCc1ccc(OCC(O)CNC(C)C)cc1 (centres undefined),12.2%,–
CCOCCOCCOCC,-15.1% [at 115 µM],–
O=C(CS(=O)Cc1ccco1)NC/C=C\COc1cc(CN2CCCCC2)ccn1 (centres undefined),-3.22%,–
C[C@@H](O)[C@H]1C(=O)N2C(C(=O)O)=C(SCCN=CN)C[C@H]12,-11.8%,–
O=C1CCCC(=O)O1,-27.6% [at 115 µM],–
O=S(=O)(O)c1cc(O)c2ccc(Nc3ccccc3)cc2c1,-8.08% [at 115 µM],–
O=C(OCC1(COC(=O)c2cccnc2)CCCC(COC(=O)c2cccnc2)(COC(=O)c2cccnc2)C1O)c1cccnc1,5.63%,–
C#CC(C)N(C)C(=O)Nc1ccc(Cl)cc1 (centres undefined),–,3.99 µM (active)
CC(C)OC(=O)CCCCC(=O)OC(C)C,-16.4% [at 115 µM],–
